This is a sample that favours compounds with a hit; in the whole collection about 27% have one here.
CYP2C19 activ = activators of human cytochrome P450 2C19 | P33261 | recombinant CYP2C19, luciferin-H EGE luminescence; active compounds read high; 0 = fully inhibited enzyme, 1 = untreated enzyme | activation factor at 5 µM | 96,000 tested, under 10 active | AID 1025;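 active = activation factor of at least 2 at 5 µM in the primary screen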;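 also: 0 = wells with 2.5 mM tranylcypromine and 1 = vehicle-only wells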
CYP2C19 inhib = blocks human cytochrome P450 2C19; P33261; CYP2C19 Supersomes, luciferin-H EGE luminescence, 30 min; inhibition, % at 5 µM; 96,000 tested, 21% active;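 active = CYP2C19 inhibition above a set limit at 5 µM in the primary screen, cut at about 50% in these data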;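 also: plate controls were negative control wells for no effect and 2.5 mM tranylcypromine positive control for full effect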
CYP2C9 act = increases human cytochrome P450 2C9 activity; 96,000 tested, 1.4% active; recombinant CYP2C9, luciferin-H conversion, luminescence; active compounds read high; factor 1 = untreated enzyme, 0 = blocked; P11712; AID 1024; activation factor at 5 µM;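 active = activation factor of 2 or more for CYP2C9 at a 5 µM dose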;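 also: 0 = sulfaphenazole-blocked wells and 1 = vehicle-only wells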
CYP2C9 inh = blocks human cytochrome P450 2C9; CYP2C9 Supersomes, luciferin-H conversion, luminescence; inhibition, % at 5 µM; AID 777; P11712; 96,000 tested, 20% active;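 active = blocking of liver enzyme CYP2C9 beyond about 50% at 5 µM, limit read from the data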
Cav3 T inh = blocks human Cav3.2 T-type calcium channel; O95180; Cav3.2-expressing cells, Fluo-4 calcium fluorescence FDSS; active compounds read low; B-score at 10 µM; 100,000 tested, 4% active;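 active = single-dose well whose peak fluorescence ratio is a statistical outlier from its plate by either plate-standardised score or position-corrected B-score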
Target sequence (O95180 whole entry, looked up): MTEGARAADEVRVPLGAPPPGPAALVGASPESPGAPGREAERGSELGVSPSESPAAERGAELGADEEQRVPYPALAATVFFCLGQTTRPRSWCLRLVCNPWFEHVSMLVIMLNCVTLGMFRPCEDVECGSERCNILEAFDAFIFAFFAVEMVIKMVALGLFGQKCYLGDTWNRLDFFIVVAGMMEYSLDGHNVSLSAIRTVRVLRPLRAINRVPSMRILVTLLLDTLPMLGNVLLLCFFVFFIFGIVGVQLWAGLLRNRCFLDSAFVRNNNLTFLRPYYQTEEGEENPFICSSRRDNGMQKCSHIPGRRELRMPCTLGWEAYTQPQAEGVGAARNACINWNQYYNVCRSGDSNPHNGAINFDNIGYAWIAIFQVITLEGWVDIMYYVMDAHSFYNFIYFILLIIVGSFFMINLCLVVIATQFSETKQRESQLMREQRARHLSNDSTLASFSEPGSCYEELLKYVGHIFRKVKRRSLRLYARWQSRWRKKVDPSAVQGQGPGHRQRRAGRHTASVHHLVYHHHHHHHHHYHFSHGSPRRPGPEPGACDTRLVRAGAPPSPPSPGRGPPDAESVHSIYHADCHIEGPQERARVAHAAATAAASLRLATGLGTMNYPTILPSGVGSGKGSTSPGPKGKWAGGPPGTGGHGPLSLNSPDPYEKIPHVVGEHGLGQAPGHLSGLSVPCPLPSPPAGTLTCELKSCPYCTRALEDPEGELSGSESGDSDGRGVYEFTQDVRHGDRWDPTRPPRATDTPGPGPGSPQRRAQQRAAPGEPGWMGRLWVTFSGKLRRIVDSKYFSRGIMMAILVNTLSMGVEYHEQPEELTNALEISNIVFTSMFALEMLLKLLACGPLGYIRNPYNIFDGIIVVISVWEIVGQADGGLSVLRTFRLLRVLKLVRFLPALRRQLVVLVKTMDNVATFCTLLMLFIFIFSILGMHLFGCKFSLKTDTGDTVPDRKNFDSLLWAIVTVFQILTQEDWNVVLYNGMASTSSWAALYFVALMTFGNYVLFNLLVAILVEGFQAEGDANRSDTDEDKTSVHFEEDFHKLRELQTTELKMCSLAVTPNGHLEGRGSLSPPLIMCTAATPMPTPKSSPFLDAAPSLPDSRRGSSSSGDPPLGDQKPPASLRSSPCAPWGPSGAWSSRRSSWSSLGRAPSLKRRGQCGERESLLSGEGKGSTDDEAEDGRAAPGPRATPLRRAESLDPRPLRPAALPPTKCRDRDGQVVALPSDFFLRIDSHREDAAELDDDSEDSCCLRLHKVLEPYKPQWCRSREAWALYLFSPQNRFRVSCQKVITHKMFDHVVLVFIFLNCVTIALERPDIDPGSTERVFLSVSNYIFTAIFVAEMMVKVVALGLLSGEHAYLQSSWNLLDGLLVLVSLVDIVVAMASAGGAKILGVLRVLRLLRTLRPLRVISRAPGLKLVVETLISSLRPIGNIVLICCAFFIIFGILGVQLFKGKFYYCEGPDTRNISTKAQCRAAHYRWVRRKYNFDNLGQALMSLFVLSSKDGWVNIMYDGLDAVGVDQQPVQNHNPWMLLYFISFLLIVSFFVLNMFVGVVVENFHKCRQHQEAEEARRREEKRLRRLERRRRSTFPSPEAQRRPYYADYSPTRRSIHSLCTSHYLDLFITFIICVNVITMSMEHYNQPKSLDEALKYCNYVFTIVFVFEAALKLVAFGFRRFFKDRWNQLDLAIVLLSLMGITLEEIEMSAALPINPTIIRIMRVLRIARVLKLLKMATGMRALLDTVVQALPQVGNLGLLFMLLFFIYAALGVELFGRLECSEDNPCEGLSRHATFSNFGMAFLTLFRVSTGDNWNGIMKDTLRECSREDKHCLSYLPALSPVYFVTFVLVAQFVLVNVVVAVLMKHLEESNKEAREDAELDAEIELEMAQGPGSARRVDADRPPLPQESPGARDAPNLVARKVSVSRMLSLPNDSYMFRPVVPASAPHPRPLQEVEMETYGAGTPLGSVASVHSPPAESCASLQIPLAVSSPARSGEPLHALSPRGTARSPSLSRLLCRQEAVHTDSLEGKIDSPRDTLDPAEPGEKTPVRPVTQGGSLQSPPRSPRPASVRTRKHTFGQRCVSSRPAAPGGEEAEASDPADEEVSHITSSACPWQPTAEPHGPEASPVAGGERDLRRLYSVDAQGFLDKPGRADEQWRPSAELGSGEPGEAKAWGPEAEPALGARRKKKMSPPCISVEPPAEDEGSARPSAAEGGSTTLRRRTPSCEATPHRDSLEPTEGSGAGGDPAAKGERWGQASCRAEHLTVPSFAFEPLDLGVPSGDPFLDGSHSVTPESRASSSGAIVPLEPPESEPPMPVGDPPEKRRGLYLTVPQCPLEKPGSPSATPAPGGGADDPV
An asterisk follows results filed as active.

How did COc1ccc(C2C(C#N)=C(N)Oc3cc(C)n(Cc4ccco4)c(=O)c32)cc1 (stereo unspecified) do in these assays?
CYP2C19 activ: 0.8; CYP2C19 inhib: 16.8; CYP2C9 act: 0.3; CYP2C9 inh: 68.3*; Cav3 T inh: 0.987

What do the screens show for `C=CCN1C(=O)C(Cc2ccccc2)S/C1=N/N=C/c1cccs1` (stereo unspecified)?
CYP2C19 activ: 0.8; CYP2C19 inhib: 23.2; CYP2C9 act: 0.3; CYP2C9 inh: 68.0*; Cav3 T inh: 0.0267

What do the screens show for `Cc1[nH]n(-c2ccccc2)c(=O)c1CCOC(=O)c1cccc(C(F)(F)F)c1`?
CYP2C19 activ: 0.2; CYP2C19 inhib: 78.2*; CYP2C9 act: 1; CYP2C9 inh: -2.0; Cav3 T inh: -2.04

Results for Cc1cc(C)nc(NS(=O)(=O)c2ccccc2)n1 ?
CYP2C19 activ: 1.2; CYP2C19 inhib: -17.6; CYP2C9 act: 1.2; CYP2C9 inh: -17.9; Cav3 T inh: -0.147

How did Cc1cc(C)cc(SCc2noc(C(=O)NCc3ccccc3)c2C(=O)NCc2ccccc2)c1 do in these assays?
Cav3 T inh: -1.05

How did CSc1ncccc1C(=O)OCC(=O)Nc1cc(C(F)(F)F)ccc1N1CCOCC1 do in these assays?
CYP2C19 activ: 0.6; CYP2C19 inhib: 37.8; CYP2C9 act: 0.5; CYP2C9 inh: 51.4*; Cav3 T inh: -3.54

Results for CCc1nc2c(c(SC)nn2-c2ccccc2)c(N)c1C(=O)OC ?
CYP2C19 activ: 1; CYP2C19 inhib: 2.5; CYP2C9 act: 0.9; CYP2C9 inh: 14.9; Cav3 T inh: -0.189

Results for O=C1CC(SCc2nc3ccccc3[nH]2)C(=O)N1c1cccc(F)c1 (stereo unspecified) ?
CYP2C19 activ: 0.2; CYP2C19 inhib: 81.1*; CYP2C9 act: 0.3; CYP2C9 inh: 71.0*

How did O=C(O)C1CCCCC1C(=O)Nc1ccc(F)cc1F (stereo unspecified) do in these assays?
CYP2C19 activ: 1; CYP2C19 inhib: -3.9; CYP2C9 act: 1; CYP2C9 inh: -0.9

How did CNc1nc(Nc2ccc(C(C)=O)cc2)nc(OC(C(F)(F)F)C(F)(F)F)n1 do in these assays?
CYP2C19 activ: 1; CYP2C19 inhib: 0.7; CYP2C9 act: 0.8; CYP2C9 inh: 22.4; Cav3 T inh: -0.605

What do the screens show for `C=CCN=C(NC#N)SCC(=O)c1cccc(OC)c1`?
CYP2C19 activ: 0.1; CYP2C19 inhib: 94.9*; CYP2C9 act: 1.3; CYP2C9 inh: -25.8; Cav3 T inh: 0.0933

How did COc1ccc(CCNC(=O)C(=O)NCc2ccc(C)cc2)cc1OC do in these assays?
CYP2C19 activ: 0.9; CYP2C19 inhib: 12.2; CYP2C9 act: 1.1; CYP2C9 inh: -5.1; Cav3 T inh: -0.0636

What do the screens show for `O=S(c1ccc2ccccc2c1)c1cnns1` (stereo unspecified)?
CYP2C19 activ: 0.3; CYP2C19 inhib: 74.7*; CYP2C9 act: 1; CYP2C9 inh: -3.4; Cav3 T inh: 0.814

What do the screens show for `COc1cc(NC(=O)CSc2nnc3n2C(C)(C)Cc2ccccc2-3)cc(OC)c1`?
CYP2C19 activ: 0.6; CYP2C19 inhib: 36.8; CYP2C9 act: 0.8; CYP2C9 inh: 19.3; Cav3 T inh: 0.00406

How did COc1ccc(C2N3CC4(C)CN2CC(C)(C3)C4O)cc1 (stereo unspecified) do in these assays?
CYP2C19 activ: 1.2; CYP2C19 inhib: -17.8; CYP2C9 act: 1; CYP2C9 inh: -4.1; Cav3 T inh: 0.0797

Results for CCOc1ccc(Cc2c(Cl)nc(N)nc2Cl)cc1 ?
CYP2C19 activ: 0.5; CYP2C19 inhib: 52.7*; CYP2C9 act: 1; CYP2C9 inh: -3.9; Cav3 T inh: -1.78

Results for CCCOc1ccc(/C(O)=C2\C(=O)C(=O)N(CCCOC)C23C(=O)N(C)c2ccccc23)cc1 (stereo unspecified) ?
CYP2C19 activ: 1; CYP2C19 inhib: -2.2; CYP2C9 act: 1.1; CYP2C9 inh: -11.8; Cav3 T inh: -0.392

How did c1ccc(CC2CCN(C(c3cccs3)c3nnnn3C3CCCC3)CC2)cc1 (stereo unspecified) do in these assays?
CYP2C19 activ: 0.3; CYP2C19 inhib: 68.3*; CYP2C9 act: 0.1; CYP2C9 inh: 88.1*; Cav3 T inh: -3.44*

What do the screens show for `COc1ccc(CCNC(=O)c2oc3ccc(S(=O)(=O)N4CCOCC4)cc3c2C)cc1OC`?
CYP2C19 activ: 0.7; CYP2C19 inhib: 32.8; CYP2C9 act: 0.3; CYP2C9 inh: 73.2*; Cav3 T inh: 1.85

What do the screens show for `CC12CC(NC(=O)N1c1ccc(C(=O)N3CCN(c4ccc(F)cc4)CC3)cc1)c1ccccc1O2` (stereo unspecified)?
CYP2C19 activ: 0.7; CYP2C19 inhib: 28.8; CYP2C9 act: 0.9; CYP2C9 inh: 10.2; Cav3 T inh: -5.27*

How did CCOC(=O)C(NCc1ccccc1OC)(NC(C)=O)C(F)(F)F (stereo unspecified) do in these assays?
CYP2C19 activ: 1; CYP2C19 inhib: 3.4; CYP2C9 act: 1.1; CYP2C9 inh: -11.6; Cav3 T inh: 0.0154

What do the screens show for `CCC(=O)c1ccc(N2CCN(C(=O)Cc3ccccc3)CC2)c(F)c1`?
CYP2C19 activ: 0.2; CYP2C19 inhib: 78.1*; CYP2C9 act: 0; CYP2C9 inh: 95.4*; Cav3 T inh: 0.328

Results for CCOC(=O)c1[nH]c2ccc(Br)cc2c1NC(=O)CCN1CCCCC1 ?
CYP2C19 activ: 0.9; CYP2C19 inhib: 9.2; CYP2C9 act: 0.8; CYP2C9 inh: 19.2; Cav3 T inh: -1.76

How did CCN(CC)C(=O)CSc1nnc(CNc2ccc(F)cc2)n1-c1ccccc1 do in these assays?
Cav3 T inh: 0.0534

Results for c1ccc(-c2cn3nc4c(nc3n2)CCCC4)cc1 ?
CYP2C19 activ: 0.2; CYP2C19 inhib: 80.8*; CYP2C9 act: 0.7; CYP2C9 inh: 28.7; Cav3 T inh: -1.42

How did COc1ccccc1NC(=O)C1C2C=CC3(CN(Cc4cccnc4)C(=O)C13)O2 (stereo unspecified) do in these assays?
CYP2C19 activ: 0.9; CYP2C19 inhib: 14.2; CYP2C9 act: 0.8; CYP2C9 inh: 19.6; Cav3 T inh: -0.00294

How did CCOC(=O)c1cc(CC)sc1N do in these assays?
CYP2C19 activ: 0.6; CYP2C19 inhib: 43.4; CYP2C9 act: 0.7; CYP2C9 inh: 26.2; Cav3 T inh: -0.272

Results for COC(=O)c1ccc(CSc2nc3c(c(=O)n2-c2ccccc2)SCC3)o1 ?
CYP2C19 activ: 0.5; CYP2C19 inhib: 48.1; CYP2C9 act: 0.1; CYP2C9 inh: 86.4*; Cav3 T inh: -1.26

How did N#CC1=C(C2CC2)CC(c2ccccc2)C(C#N)=C1N (stereo unspecified) do in these assays?
CYP2C19 activ: 0.4; CYP2C19 inhib: 56.8*; CYP2C9 act: 0.9; CYP2C9 inh: 7.4; Cav3 T inh: -0.0106

How did O=C(CSc1nc2ccccc2o1)Nc1ccccc1N1CCOCC1 do in these assays?
CYP2C19 activ: 0.1; CYP2C19 inhib: 91.9*; CYP2C9 act: 0.1; CYP2C9 inh: 94.7*

How did COc1ccc(Nc2ccc3nnc(-c4ccc(Br)cc4)n3n2)cc1 do in these assays?
CYP2C19 activ: 1.2; CYP2C19 inhib: -15.4; CYP2C9 act: 0.7; CYP2C9 inh: 34.0; Cav3 T inh: -0.0967

How did Cc1cc(=O)oc(C)c1C(=O)N1CCc2c([nH]c3ccccc23)C1C(C)C (stereo unspecified) do in these assays?
CYP2C19 activ: 0.5; CYP2C19 inhib: 50.4*; CYP2C9 act: 0.8; CYP2C9 inh: 18.9; Cav3 T inh: 0.00881

Compound activity deposited in PubChem by several laboratories.
